Results published in publication PMC7862700, “An all-to-all approach to the identification of sequence-specific readers for epigenetic DNA modifications on cytosine”.

Tests used:
Experiment in all cases: DAPPL (digital affinity profiling via proximity ligation, sequencing); 10 mM Tris-HCl pH 7.5, 50 mM NaCl, 1 mM DTT, 4% glycerol, room temperature, 30 min; GST-TFs on glutathione beads, 16-mer random dsDNA library, 0.1% formaldehyde crosslink after washing; high values mean tight binding
ELK1 = molecular target: T1, ELK1 (Homo sapiens, UniProt P19419 1-428); settings: protein: recombinant; tags: N-terminal GST; dsDNA, one strand shown
T1 sequence: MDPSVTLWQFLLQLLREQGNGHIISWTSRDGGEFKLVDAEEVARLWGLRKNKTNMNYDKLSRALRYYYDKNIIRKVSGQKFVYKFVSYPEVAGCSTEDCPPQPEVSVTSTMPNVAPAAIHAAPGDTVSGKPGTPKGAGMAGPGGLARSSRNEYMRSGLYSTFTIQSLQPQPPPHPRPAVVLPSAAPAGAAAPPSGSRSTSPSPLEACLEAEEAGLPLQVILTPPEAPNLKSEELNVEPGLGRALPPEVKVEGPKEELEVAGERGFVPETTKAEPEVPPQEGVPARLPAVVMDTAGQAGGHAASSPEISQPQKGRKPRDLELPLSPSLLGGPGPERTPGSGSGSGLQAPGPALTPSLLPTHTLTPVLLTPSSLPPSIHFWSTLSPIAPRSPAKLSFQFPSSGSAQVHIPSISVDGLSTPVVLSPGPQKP
Procedure, shortened: (§1)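 GST fusions of human transcription factors were expressed in yeast and captured with glutathione beads. Once given DNA barcodes and pooled alongside a tag-only sample, they were incubated for 30 min at room temperature with 200 nmole of a random double-stranded 16-mer DNA library in Tris/NaCl/DTT/glycerol buffer, then washed, crosslinked (0.1% formaldehyde), proximity-ligated, PCR-amplified and sequenced on an Illumina NextSeq500. The binding signal of each hexamer is its read frequency for a factor divided by its frequency for the tag-only sample.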

EHF = molecular target: T2, EHF (Homo sapiens, UniProt Q9NZC4 1-300); settings: protein: recombinant; tags: N-terminal GST; dsDNA, one strand shown
T2 sequence: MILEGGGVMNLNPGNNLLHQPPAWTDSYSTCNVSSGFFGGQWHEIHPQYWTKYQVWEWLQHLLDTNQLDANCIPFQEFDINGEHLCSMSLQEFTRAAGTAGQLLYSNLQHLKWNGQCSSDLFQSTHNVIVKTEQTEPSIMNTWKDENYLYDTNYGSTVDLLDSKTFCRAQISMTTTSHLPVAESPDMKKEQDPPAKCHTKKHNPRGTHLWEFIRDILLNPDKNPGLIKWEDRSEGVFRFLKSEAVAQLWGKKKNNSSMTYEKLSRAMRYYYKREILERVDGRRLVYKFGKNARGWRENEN
Procedure, shortened: as §1

SPI1 = SPI1 (Homo sapiens, UniProt P17947 1-270); settings: protein: recombinant; tags: N-terminal GST; dsDNA, one strand shown
Procedure, shortened: as §1

ELK3 = molecular target: T3, ELK3 (Homo sapiens, UniProt P41970 1-407); settings: protein: recombinant; tags: N-terminal GST; dsDNA, one strand shown
T3 sequence: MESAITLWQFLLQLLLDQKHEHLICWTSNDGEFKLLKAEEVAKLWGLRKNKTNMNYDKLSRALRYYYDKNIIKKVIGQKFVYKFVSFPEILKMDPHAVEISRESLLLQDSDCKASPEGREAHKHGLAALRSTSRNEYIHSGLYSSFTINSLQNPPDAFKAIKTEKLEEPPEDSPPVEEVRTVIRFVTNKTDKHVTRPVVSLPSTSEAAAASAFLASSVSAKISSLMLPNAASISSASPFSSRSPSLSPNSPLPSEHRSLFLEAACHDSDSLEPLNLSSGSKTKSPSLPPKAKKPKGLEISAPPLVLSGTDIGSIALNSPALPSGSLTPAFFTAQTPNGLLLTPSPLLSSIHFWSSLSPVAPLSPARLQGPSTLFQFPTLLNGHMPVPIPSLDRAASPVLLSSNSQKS
Procedure, shortened: as §1

HSF1 = HSF1 (Homo sapiens, UniProt Q00613 1-529); settings: protein: recombinant; tags: N-terminal GST; chain copies: 3; dsDNA, one strand shown
Chain of HSF1 (Q00613 whole entry): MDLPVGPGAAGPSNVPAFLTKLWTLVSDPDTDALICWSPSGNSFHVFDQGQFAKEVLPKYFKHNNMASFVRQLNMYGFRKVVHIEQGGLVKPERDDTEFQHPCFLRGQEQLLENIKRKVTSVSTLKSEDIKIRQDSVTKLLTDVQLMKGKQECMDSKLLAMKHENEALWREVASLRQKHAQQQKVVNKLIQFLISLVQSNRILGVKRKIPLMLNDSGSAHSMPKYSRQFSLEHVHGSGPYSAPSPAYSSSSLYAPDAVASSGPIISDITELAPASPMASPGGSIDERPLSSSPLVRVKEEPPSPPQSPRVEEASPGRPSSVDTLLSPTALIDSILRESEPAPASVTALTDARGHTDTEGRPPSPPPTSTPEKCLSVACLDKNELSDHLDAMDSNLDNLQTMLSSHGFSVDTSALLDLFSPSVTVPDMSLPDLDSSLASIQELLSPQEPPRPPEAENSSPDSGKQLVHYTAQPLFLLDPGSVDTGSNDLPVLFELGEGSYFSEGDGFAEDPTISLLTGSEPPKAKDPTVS
Procedure, shortened: as §1

ELF4 = ELF4 (Homo sapiens, UniProt Q99607 1-663); settings: protein: recombinant; tags: N-terminal GST; dsDNA, one strand shown
Chain of ELF4 (Q99607 whole entry): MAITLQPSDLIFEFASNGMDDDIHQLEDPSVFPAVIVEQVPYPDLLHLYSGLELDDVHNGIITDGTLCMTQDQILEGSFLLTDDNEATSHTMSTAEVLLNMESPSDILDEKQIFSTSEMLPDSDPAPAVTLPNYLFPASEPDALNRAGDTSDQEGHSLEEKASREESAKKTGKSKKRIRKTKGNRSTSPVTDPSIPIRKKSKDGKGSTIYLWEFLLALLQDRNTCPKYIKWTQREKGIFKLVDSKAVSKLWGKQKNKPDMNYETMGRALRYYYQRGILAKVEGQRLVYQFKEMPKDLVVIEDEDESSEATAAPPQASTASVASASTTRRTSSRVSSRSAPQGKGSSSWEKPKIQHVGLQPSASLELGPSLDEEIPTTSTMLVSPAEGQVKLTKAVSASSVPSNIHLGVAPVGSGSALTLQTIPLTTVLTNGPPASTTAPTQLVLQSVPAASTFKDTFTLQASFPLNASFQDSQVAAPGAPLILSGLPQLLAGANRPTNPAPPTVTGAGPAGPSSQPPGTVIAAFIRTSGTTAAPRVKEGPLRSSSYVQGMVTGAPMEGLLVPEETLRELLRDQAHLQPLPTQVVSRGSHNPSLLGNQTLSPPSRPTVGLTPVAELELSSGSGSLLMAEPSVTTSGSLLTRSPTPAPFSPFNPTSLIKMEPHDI
Procedure, shortened: as §1

ELK4 = molecular target: T4, ELK4 (Homo sapiens, UniProt P28324-2 1-405); settings: protein: recombinant; tags: N-terminal GST; dsDNA, one strand shown
T4 sequence: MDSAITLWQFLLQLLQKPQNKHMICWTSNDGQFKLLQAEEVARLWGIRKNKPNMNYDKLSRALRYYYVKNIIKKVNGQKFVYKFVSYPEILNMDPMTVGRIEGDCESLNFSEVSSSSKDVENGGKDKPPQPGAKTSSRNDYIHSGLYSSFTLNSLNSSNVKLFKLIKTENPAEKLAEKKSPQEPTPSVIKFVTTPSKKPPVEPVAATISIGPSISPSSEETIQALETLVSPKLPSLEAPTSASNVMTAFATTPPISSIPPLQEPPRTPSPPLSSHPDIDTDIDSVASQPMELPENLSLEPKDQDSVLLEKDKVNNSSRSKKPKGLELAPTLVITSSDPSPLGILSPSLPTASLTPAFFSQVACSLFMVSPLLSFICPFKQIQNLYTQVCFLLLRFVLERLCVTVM
Procedure, shortened: as §1

CRX = CRX (Homo sapiens, UniProt O43186 1-299); settings: protein: recombinant; tags: N-terminal GST; dsDNA, one strand shown
Chain of CRX (O43186 whole entry): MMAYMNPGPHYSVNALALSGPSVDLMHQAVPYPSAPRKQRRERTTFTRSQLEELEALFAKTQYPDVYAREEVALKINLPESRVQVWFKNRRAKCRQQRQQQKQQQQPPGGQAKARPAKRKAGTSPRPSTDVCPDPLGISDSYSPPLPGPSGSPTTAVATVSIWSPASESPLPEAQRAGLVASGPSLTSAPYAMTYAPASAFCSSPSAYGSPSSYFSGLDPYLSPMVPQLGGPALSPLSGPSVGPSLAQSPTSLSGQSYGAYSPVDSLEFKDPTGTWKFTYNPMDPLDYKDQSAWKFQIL
Procedure, shortened: as §1

ETV3L = molecular target: T5, ETV3L (Homo sapiens, UniProt Q6ZN32 1-361); settings: protein: recombinant; tags: N-terminal GST; dsDNA, one strand shown
T5 sequence: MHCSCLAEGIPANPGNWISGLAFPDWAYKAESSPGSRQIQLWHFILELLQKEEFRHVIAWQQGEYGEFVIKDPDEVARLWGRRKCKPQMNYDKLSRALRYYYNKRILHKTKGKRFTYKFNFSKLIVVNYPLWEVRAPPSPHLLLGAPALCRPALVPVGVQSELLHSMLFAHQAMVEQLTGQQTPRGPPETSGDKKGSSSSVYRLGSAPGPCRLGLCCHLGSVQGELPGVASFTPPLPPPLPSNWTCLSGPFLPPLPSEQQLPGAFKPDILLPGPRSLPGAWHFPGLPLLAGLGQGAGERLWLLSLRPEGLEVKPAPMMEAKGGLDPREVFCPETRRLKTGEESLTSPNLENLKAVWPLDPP
Procedure, shortened: as §1

ETS2 = molecular target: T6, ETS2 (Homo sapiens, UniProt P15036 1-469); settings: protein: recombinant; tags: N-terminal GST; dsDNA, one strand shown
T6 sequence: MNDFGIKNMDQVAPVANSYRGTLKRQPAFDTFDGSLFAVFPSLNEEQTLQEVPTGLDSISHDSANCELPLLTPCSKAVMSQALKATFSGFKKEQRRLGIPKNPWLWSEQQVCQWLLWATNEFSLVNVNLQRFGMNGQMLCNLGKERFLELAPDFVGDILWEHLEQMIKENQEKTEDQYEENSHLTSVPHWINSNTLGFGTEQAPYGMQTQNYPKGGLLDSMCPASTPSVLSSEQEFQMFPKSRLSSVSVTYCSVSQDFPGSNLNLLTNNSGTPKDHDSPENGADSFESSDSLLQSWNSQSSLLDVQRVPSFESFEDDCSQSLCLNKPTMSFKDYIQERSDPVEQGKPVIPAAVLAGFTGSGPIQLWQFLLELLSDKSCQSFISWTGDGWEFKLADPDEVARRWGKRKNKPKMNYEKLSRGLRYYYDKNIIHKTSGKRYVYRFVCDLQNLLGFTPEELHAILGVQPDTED
Procedure, shortened: as §1

SPDEF = molecular target: T7, SPDEF (Homo sapiens, UniProt O95238 1-335); settings: protein: recombinant; tags: N-terminal GST; dsDNA, one strand shown
T7 sequence: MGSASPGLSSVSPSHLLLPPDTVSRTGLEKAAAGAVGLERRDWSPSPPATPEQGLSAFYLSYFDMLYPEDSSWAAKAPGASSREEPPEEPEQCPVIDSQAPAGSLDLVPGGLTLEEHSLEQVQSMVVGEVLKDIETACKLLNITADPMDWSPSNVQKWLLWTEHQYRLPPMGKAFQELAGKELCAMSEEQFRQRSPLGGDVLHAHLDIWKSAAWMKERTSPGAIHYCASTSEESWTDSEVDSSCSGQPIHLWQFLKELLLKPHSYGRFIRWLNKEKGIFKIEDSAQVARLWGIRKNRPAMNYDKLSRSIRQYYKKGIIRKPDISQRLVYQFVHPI
Procedure, shortened: as §1

ETV6 = ETV6 (Homo sapiens, UniProt P41212 1-452); settings: protein: recombinant; tags: N-terminal GST; dsDNA, one strand shown
Chain of ETV6 (P41212 whole entry): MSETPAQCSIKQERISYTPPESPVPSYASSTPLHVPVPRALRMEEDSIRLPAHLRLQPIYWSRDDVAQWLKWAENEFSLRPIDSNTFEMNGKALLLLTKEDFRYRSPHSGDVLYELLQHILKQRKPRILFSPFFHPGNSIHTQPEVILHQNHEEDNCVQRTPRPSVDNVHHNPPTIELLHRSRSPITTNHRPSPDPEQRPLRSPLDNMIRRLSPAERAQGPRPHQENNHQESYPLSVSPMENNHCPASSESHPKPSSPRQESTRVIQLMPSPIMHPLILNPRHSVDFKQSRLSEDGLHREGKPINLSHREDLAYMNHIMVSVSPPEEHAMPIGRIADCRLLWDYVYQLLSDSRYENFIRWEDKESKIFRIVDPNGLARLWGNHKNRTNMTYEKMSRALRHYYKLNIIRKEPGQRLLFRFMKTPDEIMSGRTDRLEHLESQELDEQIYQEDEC
Procedure, shortened: as §1

SPIC = molecular target: T8, SPIC (Homo sapiens, UniProt Q8N5J4 1-248); settings: protein: recombinant; tags: N-terminal GST; dsDNA, one strand shown
T8 sequence: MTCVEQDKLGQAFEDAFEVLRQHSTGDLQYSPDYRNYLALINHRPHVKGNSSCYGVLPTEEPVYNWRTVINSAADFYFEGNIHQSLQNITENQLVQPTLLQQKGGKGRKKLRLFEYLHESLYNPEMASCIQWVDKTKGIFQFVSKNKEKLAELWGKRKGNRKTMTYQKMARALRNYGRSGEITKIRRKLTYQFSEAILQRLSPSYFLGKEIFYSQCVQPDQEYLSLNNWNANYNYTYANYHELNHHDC
Procedure, shortened: as §1

ELF3 = molecular target: T9, ELF3 (Homo sapiens, UniProt P78545 1-371); settings: protein: recombinant; tags: N-terminal GST; dsDNA, one strand shown
T9 sequence: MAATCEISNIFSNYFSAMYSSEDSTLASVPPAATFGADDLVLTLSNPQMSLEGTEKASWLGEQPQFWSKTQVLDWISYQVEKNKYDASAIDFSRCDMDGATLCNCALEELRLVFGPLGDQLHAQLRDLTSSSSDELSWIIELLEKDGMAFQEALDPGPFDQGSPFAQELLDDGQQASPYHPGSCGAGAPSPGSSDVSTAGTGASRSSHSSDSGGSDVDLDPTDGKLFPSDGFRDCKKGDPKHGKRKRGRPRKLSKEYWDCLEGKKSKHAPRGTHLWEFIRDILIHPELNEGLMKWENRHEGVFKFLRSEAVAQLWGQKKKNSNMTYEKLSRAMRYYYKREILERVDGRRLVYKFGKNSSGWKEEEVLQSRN
Procedure, shortened: as §1

ETV2 = molecular target: T10, ETV2 (Homo sapiens, UniProt O00321 1-342); settings: protein: recombinant; tags: N-terminal GST; dsDNA, one strand shown
T10 sequence: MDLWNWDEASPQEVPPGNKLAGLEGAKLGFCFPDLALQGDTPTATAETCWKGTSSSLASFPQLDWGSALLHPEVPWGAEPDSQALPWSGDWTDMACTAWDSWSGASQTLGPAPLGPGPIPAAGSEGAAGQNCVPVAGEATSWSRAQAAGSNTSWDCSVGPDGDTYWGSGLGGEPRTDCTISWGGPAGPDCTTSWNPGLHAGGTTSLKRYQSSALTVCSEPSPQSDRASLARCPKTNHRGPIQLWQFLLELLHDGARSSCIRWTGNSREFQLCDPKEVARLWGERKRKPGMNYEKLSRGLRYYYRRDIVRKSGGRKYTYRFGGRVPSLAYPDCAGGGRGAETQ
Procedure, shortened: as §1

ETV1 = ETV1 (Homo sapiens, UniProt P50549 1-477); settings: protein: recombinant; tags: N-terminal GST; dsDNA, one strand shown
Chain of ETV1 (P50549 whole entry): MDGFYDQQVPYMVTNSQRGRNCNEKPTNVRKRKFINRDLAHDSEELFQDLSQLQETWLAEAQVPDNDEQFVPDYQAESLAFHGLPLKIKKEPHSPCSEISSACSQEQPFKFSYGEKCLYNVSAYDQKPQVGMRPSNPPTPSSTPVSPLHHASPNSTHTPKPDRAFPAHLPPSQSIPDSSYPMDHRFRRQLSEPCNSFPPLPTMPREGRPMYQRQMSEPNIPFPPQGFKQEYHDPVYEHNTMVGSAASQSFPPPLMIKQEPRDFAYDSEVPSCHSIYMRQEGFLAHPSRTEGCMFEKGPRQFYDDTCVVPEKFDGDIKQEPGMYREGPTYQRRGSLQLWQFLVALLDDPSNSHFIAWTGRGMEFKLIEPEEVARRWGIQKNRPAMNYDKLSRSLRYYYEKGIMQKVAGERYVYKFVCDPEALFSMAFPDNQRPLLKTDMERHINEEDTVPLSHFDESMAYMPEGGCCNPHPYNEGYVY
Procedure, shortened: as §1

Q: For AGATTA, which binding signal (ELK1) is on record?
A: Its binding signal is 1.02 fold enrichment (6-mer frequency, TF over GST control).

Q: And the binding signal (EHF)?
A: Its binding signal is 1.03 fold enrichment (6-mer frequency, TF over GST control).

Q: And the binding signal (SPI1)?
A: Its binding signal is 1.01 fold enrichment (6-mer frequency, TF over GST control).

Q: What about the binding signal (ELK3) of the same sequence?
A: Its binding signal is 1.03 fold enrichment (6-mer frequency, TF over GST control).

Q: What about the binding signal (HSF1) of the same sequence?
A: The binding signal was 2.62 fold enrichment (6-mer frequency, TF over GST control).

Q: And the binding signal (ELF4)?
A: The binding signal was 1.05 fold enrichment (6-mer frequency, TF over GST control).

Q: What about the binding signal (ELK4) of the same sequence?
A: Its binding signal is 1.05 fold enrichment (6-mer frequency, TF over GST control).

Q: And the binding signal (CRX)?
A: Its binding signal is 4.03 fold enrichment (6-mer frequency, TF over GST control).

Q: What about the binding signal (ETV3L) of the same sequence?
A: The binding signal was 1.02 fold enrichment (6-mer frequency, TF over GST control).

Q: And the binding signal (ETS2)?
A: The binding signal was 1 fold enrichment (6-mer frequency, TF over GST control).

Q: And the binding signal (SPDEF)?
A: The binding signal was 1.05 fold enrichment (6-mer frequency, TF over GST control).

Q: And the binding signal (ETV6)?
A: Its binding signal is 1.04 fold enrichment (6-mer frequency, TF over GST control).

Q: How did the binding signal (ELK3) turn out when CCAGCA was run?
A: Its binding signal is 1 fold enrichment (6-mer frequency, TF over GST control).

Q: What about the binding signal (HSF1) of the same sequence?
A: The binding signal was 1.21 fold enrichment (6-mer frequency, TF over GST control).

Q: What about the binding signal (SPIC) of the same sequence?
A: Its binding signal is 1.1 fold enrichment (6-mer frequency, TF over GST control).

Q: What about the binding signal (ELF3) of the same sequence?
A: Its binding signal is 1.06 fold enrichment (6-mer frequency, TF over GST control).

Q: What does the source list for AGGGTT?
A: binding signal (HSF1): 1.02 fold enrichment (6-mer frequency, TF over GST control); binding signal (ELF4): 1.03 fold enrichment (6-mer frequency, TF over GST control); binding signal (ELK4): 1.14 fold enrichment (6-mer frequency, TF over GST control); binding signal (ETV2): 1.03 fold enrichment (6-mer frequency, TF over GST control); binding signal (CRX): 1.06 fold enrichment (6-mer frequency, TF over GST control); binding signal (ETV1): 1.01 fold enrichment (6-mer frequency, TF over GST control)
